Hit rate of the full screen: of about 340,000 compounds, about 100 (0.029%) were called active. Roughly 8% stayed inconclusive and do not appear here. Calls follow the shape of the full dose curve. The sample as a whole holds a higher share of actives than the screen did.
biological target: Importin subunit beta-1 (Homo sapiens) (UniProt Q14974); test: qHTS Assay for Inhibitors of Rango (Ran-regulated importin-beta cargo) - Importin beta complex formation; settings: Rango CFP/YFP FRET sensor + importin beta, 45 min; series mostly up to 92.2 µM; inhibition of complex formation: at the top concentration;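 also: 0% = DMSO wells and 100% = buffer wells lacking importin beta; nearly all actives have a fitted effect of over 15% in size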
Excerpt: NIH Molecular Libraries Probe Production Centers Network [MLPCN] NIH Chemical Genomics Center [NCGC] MLPCN Grant: R03 MH090808-01A1 Assay Submitter (PI): Petr Kalab NCGC Assay Overview: The small GTPase Ran regulates transport of macromolecules between the nucleus and the cytoplasm (nuclear transport) and has important functions in mitotic spindle assembly, nuclear envelope (NE) formation and nuclear pore complex (NPC) assembly. RanGTP gradient is thought to promote spindle assembly by providing a spatial clue to microtubule nucleation and Aurora A activation. Because the localized release and binding of importin alpha cargo relays this spatial clue to SAFs, inhibitors of the Rango - importin beta complex can then be used in further understanding their role in cell cycle specifically in mitosis progression. […] Activation of Aurora A has been linked to different types of cancer and a number of Aurora kinase inhibitors are being developed as potential canter therapeutics therefore, identified inhibitors of this complex could be developed into potential anti-mitotic probes for cancer treatment. Purified recombinant proteins Rango and importin beta were provided by the assay submitter. The assay used a fluorescence resonance energy transfer (FRET) Rango biosensor that contains the IBB of human snurportin 1 flanked by yellow fluorescent protein (EYFP) at the amino terminus and cerulean CFP10 at the carboxy terminus. […] Inhibitors will therefore be identified based on the ability to interfere with the FRET signal decrease. DMSO treated and no importin beta (buffer only) wells were used as negative and positive controls respectively. FRET readings were obtained at two time points. FRET reading prior to importin beta addition (pre-read) were used flag potential compound interference; FRET reading after importin beta addition (post-read) were used to identify inhibitors using the FRET ratio parameter.
NCGC Assay Protocol Summary: Two and a half uL/well of Rango-buffer solution (50 nM Rango, 1x PBS, 1mM DTT, 0.02% Tween-20, 0.1% BSA final concentrations) was dispensed into 1536-well assay plates (Greiner, solid black medium-binding plates) with Aurora Discovery BioRAPTR Flying Reagent Dispenser (FRD; Beckton-Dickenson). Compound solution (23 nL) was transferred to the assay plate using Kalypsys pin tool equipped with a 1536-pin tool and incubated at room temperature for 5 min followed by a FRET pre-read using the PerkinElmer Envision plate reader. Two and a half uL/well of Importin beta - buffer solution (0.125 microM importin beta, 1x PBS, 1mM DTT, 0.02% Tween-20, 0.1% BSA final concentrations) were then added and incubated at room temperature giving a final reaction volume of 5uL. After 45min FRET post-read was obtained via the Envision plate reader using the same optics and settings as the pre-read (CFP/YFP optimized dual optical module D450/D505; excitation mirror CFP 430/24 nm; and emission filters CFP 486/10 nm and YFP 530/10 nm).

Importin subunit beta-1 (Homo sapiens), sequence (Q14974 whole entry, looked up): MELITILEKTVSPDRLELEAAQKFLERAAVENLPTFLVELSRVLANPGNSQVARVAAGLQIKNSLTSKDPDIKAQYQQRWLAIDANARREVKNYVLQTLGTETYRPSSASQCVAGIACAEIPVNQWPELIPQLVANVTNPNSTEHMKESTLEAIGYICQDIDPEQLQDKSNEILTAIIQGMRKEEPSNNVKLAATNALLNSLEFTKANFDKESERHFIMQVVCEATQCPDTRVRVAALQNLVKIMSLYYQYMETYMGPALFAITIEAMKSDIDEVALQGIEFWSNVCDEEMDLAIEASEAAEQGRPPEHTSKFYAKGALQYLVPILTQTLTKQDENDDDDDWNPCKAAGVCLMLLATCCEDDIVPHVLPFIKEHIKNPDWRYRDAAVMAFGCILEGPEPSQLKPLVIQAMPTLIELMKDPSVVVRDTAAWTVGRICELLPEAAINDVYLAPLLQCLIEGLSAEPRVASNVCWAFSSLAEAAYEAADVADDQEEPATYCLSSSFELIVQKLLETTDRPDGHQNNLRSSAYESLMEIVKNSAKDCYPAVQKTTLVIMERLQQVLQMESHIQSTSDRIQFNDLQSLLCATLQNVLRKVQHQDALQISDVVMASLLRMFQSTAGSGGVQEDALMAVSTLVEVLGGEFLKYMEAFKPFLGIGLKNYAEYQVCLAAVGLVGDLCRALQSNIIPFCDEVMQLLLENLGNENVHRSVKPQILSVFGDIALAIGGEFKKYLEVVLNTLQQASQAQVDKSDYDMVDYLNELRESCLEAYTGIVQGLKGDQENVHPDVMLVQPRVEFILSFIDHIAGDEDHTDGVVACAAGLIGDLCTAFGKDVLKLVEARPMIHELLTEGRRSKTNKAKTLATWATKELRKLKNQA

Row | SMILES | inhibition of complex formation
1 | CC(C)=CCc1ccc(O)c(=O)cc1C(C)C | -0.975% (inactive)
2 | O=C(Nc1ccc2ccccc2c1[N+](=O)[O-])c1ccccc1 | 3.45% (inactive)
3 | COc1ccc(Cl)cc1C=CC=NNC(=O)c1ccncc1 | 4.63% (inactive)
4 | CC(C)(C)OC(=O)N1CCC(C(=O)Nc2cccc(C(=O)NCCc3ccccc3)c2)CC1 | 1.14% (inactive)
5 | COC1=CC(=O)OC(C)(c2ccccc2)C1 (centres undefined) | -1.43% (inactive)
6 | Cc1ccc(Nc2c(O)nc[nH]c2=O)cc1C | -7.42% (inactive)
7 | CCCN(CC(=O)Nc1ccccc1C)C(=O)c1ccc(OCC(=O)N2CCOCC2)c(OCC)c1 | -0.312% (inactive)
8 | COc1ccc(-c2ccc3c(c2)[C@@H]2C[C@H](N(C)S(=O)(=O)c4ccccc4)[C@H]([C@H](C)O)C(=O)N2CC3)cc1 | -1.31% (inactive)
9 | CC1(C)N=C(N)NC(Nc2ccc(Cl)cc2)=N1 | 2.24% (inactive)
10 | CN(C(=O)c1cccc(NC(=O)Cc2ccc(NC(=O)C3CCN(C(=O)C4CCCCC4)CC3)cc2)c1)C1CCC1 | -2.04% (inactive)
11 | CC(C)(C)c1nnc2sc(SCC(O)=C(C#N)c3nc4ccccc4[nH]3)nn2c1=O | 0.14% (inactive)
12 | Cc1ccc(S(=O)(=O)N2CCN(C(=O)c3cc(S(=O)(=O)N4CCOCC4)ccc3F)CC2)cc1 | -3.27% (inactive)
13 | Cc1nn(-c2ncccn2)c2c1C(=O)CC(C)(C)C2Br (centres undefined) | -3.68% (inactive)
14 | CCN(CC(=O)Nc1c(F)cccc1F)C(=O)Cc1cccs1 | -5.32% (inactive)
15 | NC(=O)c1ccc(N2CCCC2)nc1 | 0.637% (inactive)
16 | COc1cc2[nH]c(O)c(C=O)c2cc1OC | -0.216% (inactive)
17 | CC/C(=C\c1ccc(Cl)cc1)c1ccncc1 | 0.876% (inactive)
18 | COc1ccc(Cl)cc1C=CC=Nc1ccc(S(N)(=O)=O)cc1 | -2.29% (inactive)
19 | COc1ccc(CCNC(=O)c2ccc(NC(=O)CC3SC(N4CCCCC4)=NC3=O)cc2)cc1OC (centres undefined) | -3.12% (inactive)
20 | CSCCC(NC(=O)COc1ccccc1)C(=O)N1CCN(c2cccc(C(F)(F)F)c2)CC1 (centres undefined) | 4.24% (inactive)
21 | CCCCN1CC(COc2ccccc2)Oc2cccc(F)c2S1(=O)=O (centres undefined) | 2.87% (inactive)
22 | O=C(NN=Cc1ccccc1)c1ccccc1 | -2.28% (inactive)
23 | O=C(Nc1c(Br)cc2c(c1Br)Cc1cc([N+](=O)[O-])ccc1-2)C(Cl)Cl | -0.563% (inactive)
24 | CC(=O)OC1CCC2C3CCC4=C(CC(F)C(=O)C4)C3CCC12C (centres undefined) | -1.03% (inactive)
25 | O=[N+]([O-])c1ccc(COc2ccccc2CN2CCOCC2)cc1 | 3.71% (inactive)
26 | COc1cccc(CC(=NO)c2cccc(OC)c2)c1 | -0.088% (inactive)
27 | NC(=O)C1(Nc2ccc(-c3ccccc3)cc2)CCCC1 | 0.958% (inactive)

Row | SMILES | inhibition of complex formation
28 | O=C(O)C(=Cc1ccccc1[N+](=O)[O-])c1ccccc1 | -0.207% (inactive)
29 | CCOC(=O)c1ccccc1NC(=O)CSc1nc2c(sc(=S)n2CC)c(=O)[nH]1 | 0.302% (inactive)
30 | O=C(CCCCCCCC(=O)N1CCCCC1)N1CCCCC1 | -2.28% (inactive)
31 | Nc1cc2c(cc1Br)-c1ccc(F)cc1C2=O | -2.11% (inactive)
32 | O=C1NC(c2ccccc2)Cc2ccncc21 (centres undefined) | 0.404% (inactive)
33 | Cc1ccc(OCCNC(=O)c2cccc(S(=O)(=O)N3CCN(Cc4ccccc4)CC3)c2)cc1 | 3.25% (inactive)
34 | O=C1CC(c2ccccc2)C(c2ccccc2)=NN1 (centres undefined) | -1.44% (inactive)
35 | Nc1ccc2c(c1)C(=Cc1cccnc1)c1ccccc1-2 | -0.161% (inactive)
36 | Oc1ccc(-c2nc3ccccc3nc2-c2ccc(O)cc2O)c(O)c1 | 1.75% (inactive)
37 | O=C(Nc1ccccc1)Oc1cccc2cccnc12 | -0.849% (inactive)
38 | O=[N+]([O-])c1ccc(NS(=O)(=O)c2ccccc2)c(Cl)c1 | -1.29% (inactive)
39 | O=C(Cc1ccc(Cl)cc1)c1ccccc1 | 3.5% (inactive)
40 | O=C1C(=O)N(c2ccccc2)C(c2ccccc2)C1c1ccccc1 (centres undefined) | 2.65% (inactive)
41 | Cc1cc([N+](=O)[O-])ccc1NS(=O)(=O)c1ccccc1 | 2.79% (inactive)
42 | O=C(c1ccc2c(c1)C(=O)N(Cc1ccncc1)C2=O)N1CCN(S(=O)(=O)c2ccc(OC(F)(F)F)cc2)CC1 | 5.12% (inactive)
43 | O=S(=O)(Cc1ccc(Cl)cc1Cl)c1ccc(Cl)cc1 | -2.04% (inactive)
44 | Cc1c(NS(=O)(=O)c2cccc(C(=O)Nc3ccc(SC(F)F)cc3)c2)c(=O)n(-c2ccccc2)n1C | -1.93% (inactive)
45 | C[n+]1cccc(C(=O)O)c1 | 8.24% (inactive)
46 | CCCCN(C(=O)c1cccc(N2C(=O)c3ccccc3C2=O)c1)c1c(N)n(CCCC)c(=O)[nH]c1=O | -5.63% (inactive)
47 | CSCCC(NS(=O)(=O)c1ccc(C)cc1)C(=O)N(C)CC(=O)Nc1ccccc1Br (centres undefined) | -2.58% (inactive)
48 | COc1ccccc1NC(=O)N(O)C1(C#N)CCCCC1 | 6.65% (inactive)
49 | O=C(Nc1c[nH]c(=O)[nH]c1=O)OCc1ccccc1 | -3.52% (inactive)
50 | COc1cc2c(cc1OC)C(Cc1cc(OC)c(OC)cc1[N+](=O)[O-])=NCC2 | -4.04% (inactive)
51 | CN(O)C(=S)c1ccccc1 | 0.436% (inactive)
52 | Cc1ccc(S(=O)(=O)c2cc3c(=O)n4cccc(C)c4nc3n(CCc3ccccc3)c2=N)cc1C | -0.419% (inactive)
53 | O=C1OC(Oc2ccc(Br)cc2)(c2ccccc2)c2ccccc21 (centres undefined) | 4.41% (inactive)
54 | N#CC1(Nc2ccc(-c3ccc(Cl)cc3)cc2)CCCC1 | -0.935% (inactive)

Reference: PubChem BioAssay AID540263 (National Center for Advancing Translational Sciences (NCATS), 2011)
